In all, about 310,000 compounds went through this assay and about 14,000 (4.5%) showed an effect of 50% or more. Effects have a minus sign here. Shown is part of a subset that was picked to be rich in strong results.
target: human ether-à-go-go-related gene (hERG) potassium channel (human, UniProt Q12809); experiment: primary screen, population patch clamp on CHO cells stably expressing hERG; higher = less effect of the substance
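Note: peak tail current of the secondary pulse compared with the same well before compound.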

Sequence of human ether-à-go-go-related gene (hERG) potassium channel (Q12809 whole entry, looked up): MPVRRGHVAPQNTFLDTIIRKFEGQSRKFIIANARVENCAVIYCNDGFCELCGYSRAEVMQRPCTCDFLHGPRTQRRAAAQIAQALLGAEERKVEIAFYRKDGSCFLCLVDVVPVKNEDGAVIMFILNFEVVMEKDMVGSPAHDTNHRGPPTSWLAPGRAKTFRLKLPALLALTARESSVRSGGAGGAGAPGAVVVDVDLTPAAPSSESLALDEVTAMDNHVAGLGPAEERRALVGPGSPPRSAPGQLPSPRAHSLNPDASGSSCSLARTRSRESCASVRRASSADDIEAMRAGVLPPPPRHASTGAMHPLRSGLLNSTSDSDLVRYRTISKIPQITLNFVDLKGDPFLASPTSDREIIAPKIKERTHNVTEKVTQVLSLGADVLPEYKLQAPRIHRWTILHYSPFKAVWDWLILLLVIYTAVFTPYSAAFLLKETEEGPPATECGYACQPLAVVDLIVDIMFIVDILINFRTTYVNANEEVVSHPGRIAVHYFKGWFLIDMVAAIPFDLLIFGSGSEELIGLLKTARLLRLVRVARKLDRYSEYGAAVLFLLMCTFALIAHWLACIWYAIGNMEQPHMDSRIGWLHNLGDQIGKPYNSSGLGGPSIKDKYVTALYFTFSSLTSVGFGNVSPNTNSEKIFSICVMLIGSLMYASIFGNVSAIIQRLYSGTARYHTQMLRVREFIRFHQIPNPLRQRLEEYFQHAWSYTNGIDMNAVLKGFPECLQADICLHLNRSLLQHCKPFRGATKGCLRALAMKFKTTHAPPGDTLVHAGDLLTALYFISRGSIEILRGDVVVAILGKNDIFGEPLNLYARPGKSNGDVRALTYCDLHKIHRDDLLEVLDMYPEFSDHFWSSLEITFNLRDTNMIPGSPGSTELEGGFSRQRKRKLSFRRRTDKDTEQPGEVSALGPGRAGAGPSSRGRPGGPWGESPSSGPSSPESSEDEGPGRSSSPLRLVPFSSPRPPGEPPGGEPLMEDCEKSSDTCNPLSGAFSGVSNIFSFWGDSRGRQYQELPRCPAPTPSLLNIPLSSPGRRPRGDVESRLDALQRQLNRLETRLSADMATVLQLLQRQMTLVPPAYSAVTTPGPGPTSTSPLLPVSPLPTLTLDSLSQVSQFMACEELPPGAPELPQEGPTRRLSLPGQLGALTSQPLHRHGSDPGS

Row | SMILES | hERG current change (%, negative = inhibition) at 10uM [%]
1 | COc1ccc(C2CC(=O)C=C(NCc3ccc4c(c3)OCO4)C2)cc1 (stereo not shown) | -73.1
2 | Cc1nc2ncnn2c(N2CCN(C(c3ccccc3)c3ccccc3)CC2)c1C | -47.7
3 | O=C(O)CCN1C(=O)c2ccc(NC(=O)Cc3ccc(Cl)cc3)cc2C1=O | 3.94
4 | Cc1cc(C)nc(SC(C)CNS(=O)(=O)c2ccccc2)n1 (stereo not shown) | 0.485
5 | CCn1nnc(NC(=O)C(C)(c2ccccc2)c2ccccc2)n1 | -10.4
6 | COC(=O)c1ccc(N2CCN(C)CC2)c(NC(=O)COc2ccc(C)cc2)c1 | -20
7 | O=C(COC(=O)CN1C(=O)C2CCCCC2C1=O)Nc1cc(S(=O)(=O)N2CCOCC2)ccc1Cl (stereo not shown) | -12.6
8 | OC(CCN1CCOCC1)c1ccccc1 (stereo not shown) | 4.54
9 | O=C(Nc1ccccc1)c1c(O)[nH]c(=O)[nH]c1=O | 8.67
10 | O=C(COc1ncnc2ccccc12)Nc1ccc(S(=O)(=O)N2CCOCC2)cc1 | 9.94
11 | COC(=O)C(=O)/C=C(\O)c1ccc(C)cc1 | -2.4
12 | O=C(NCc1cccs1)[C@@H]1CSC2c3ccccc3C(=O)N21 (stereo partly shown) | 8.92
13 | Cc1ccc(/C=N/NC(=O)CSc2nc3ccccc3n2Cc2ccc(Cl)cc2)o1 | -16.2
14 | COc1ccccc1NC(=O)N(Cc1ccco1)Cc1cc2cc(C)cc(C)c2[nH]c1=O | -2.39
15 | COc1ccccc1C(CNc1ncnc2sc(C)c(C)c12)N(C)C (stereo not shown) | -55.4
16 | CCOc1ccc(OCC)c(NC(=O)CN2CCN(CC)CC2)c1.Cl | -43.3
17 | CCOC(=O)C1=C(C)NC(=O)/C1=C\N(C)C | 19
18 | C=CCc1ccc(OCC(O)CN2CCN(c3ccccc3OC)CC2)c(OC)c1.Cl (stereo not shown) | -16.2
19 | COCCn1c(C)cc(C(=O)CN2C(=O)NC3(CCCCCCC3)C2=O)c1C | -59
20 | CSc1ccc(Cl)c(C(=O)Nc2ccc(N3CCOCC3)cc2)c1 | -1.67
21 | CCCCN1C2CCCC1CC(NC(=O)c1cccc(Cl)c1)C2 (stereo not shown) | -75.5
22 | Cc1ccc(C)c(S(=O)(=O)N2CCN(c3nc(-c4cccnc4)nc4ccccc34)CC2)c1 | 1.45
23 | Cc1cc(-n2c(SCC(=O)NCCC3=CCCCC3)nc3n[nH]c(C)c3c2=N)ccc1Cl | 4.5

Row | SMILES | hERG current change (%, negative = inhibition) at 10uM [%]
24 | CCCCc1nc2c(C)c(N)cnc2n1Cc1cccc([N+](=O)[O-])c1 | -44.1
25 | CCCc1cc(=O)oc2cc(OCC(=O)N3C[C@H]4C[C@@H](C3)c3cccc(=O)n3C4)c(Cl)cc12 | -14.7
26 | O=C(N/N=C/c1cccnc1)c1cc(Br)ccc1O | 30.5
27 | O=C(c1ccc(Br)o1)N1CCN(CCc2ccncc2)CC1 | -69.8
28 | O=C(NCCN1C(=O)S/C(=C\c2ccc(OC(F)F)cc2)C1=O)c1cnccn1 | -57.1
29 | OC(COC(c1ccccc1)c1ccccc1)CN1CCOCC1 (stereo not shown) | -5.77
30 | Br.COc1ccc(C(=O)Cn2c(=N)n(C)c3ccccc32)cc1 | -28.8
31 | Cc1c(NC(=O)c2ccccc2NC(=O)COc2ccccc2)cccc1C(=O)O | 14.2
32 | Cc1ccc(C(c2sc3nc(C)nn3c2O)N2CCN(c3ccc(F)cc3)CC2)cc1 (stereo not shown) | -65.2
33 | O=C(CSc1nnc(-c2ccccc2)o1)NC1CCCCC1 | -16.6
34 | Cc1ccc2ncnc(NCCCCCC(=O)O)c2c1.Cl | 17.4
35 | CC(=O)NC(NC(=S)Nc1ccc(N=Nc2ccccc2)cc1)C(Cl)(Cl)Cl (stereo not shown) | 19.6
36 | COc1ccc(Nc2cc(C)nc(N3CCOCC3)n2)cc1 | -12.2
37 | CCn1cc(C(=O)NCCCN2CCCC(C)C2)c(=O)c2cc(S(=O)(=O)N(C)C3CCCCC3)ccc21 (stereo not shown) | -80.1
38 | COc1cccc(CN2CCN(C(=O)CC(C)C)CC2)c1 | -13.1
39 | O=C(CN1CCN(c2ccccc2)CC1)Nc1ccc(Oc2ccccc2)cc1 | 15.6
40 | O=C(NCC1CCCCC1)c1cccc([N+](=O)[O-])c1 | 9.98
41 | Oc1ccccc1/C=N/N1CCCCC1 | 6.81
42 | COc1cccc(CN2C(=O)C(C)N(C(=O)c3ccccc3)c3ccccc32)c1 (stereo not shown) | -5.44
43 | COc1cccc(-c2ccc(=O)n(CC(=O)Nc3ccc(C(=O)N4CCCC4)cc3)n2)c1 | -15.4
44 | CCOc1ccc(C2c3[nH]c4ccccc4c3CCN2Cc2cccn2-c2ncccn2)cc1 (stereo not shown) | -53.3
45 | COc1cccc(CCNC(=O)CC2C(=O)NCCN2CC(C)(C)C)c1 (stereo not shown) | 15.8
46 | CCOC(=O)CCN(Cc1ccccc1)S(=O)(=O)c1csc(C(N)=O)c1 | -22.4
